# Reference: PubChem BioAssay
# Where “and” joins values, the source holds several entries; their conditions need not be identical. Equal values may be shown once. For some assays here: Results with a measured potency or affinity are listed apart. Calls of active or inactive are those of the source.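 How the source made its calls, unless noted: active means compounds whose cell count with miR-34 switched on is under 0.7 times the count with it off; inactive means the rest.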
# How the values were obtained:
# [1] = compounds altering circadian rhythm period length – cell-based, LOPAC library, luminescence reporter (AID 2774; call rule not given here;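 further: values are relative to mean of DMSO wells on each plate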); settings: circadian reporter cells, at 7 µM, actives lie on both sides
# [2] = tested on: Hepatitis C virus NS3 helicase; assay: blockers of NS3h binding to ssDNA – biochemical, fluorescence polarization, LOPAC1280 library, primary screen (AID 687035; in the data active means inhibition above about 37%); settings: Purified HCV NS3 helicase, Cy5-dT15 ssDNA binding fluorescence polarization; stronger effect = higher value; concentration not given here
# [3] = target: 6-phosphogluconate dehydrogenase, decarboxylating (Homo sapiens) (UniProt P52209); assay: inhibition of human phosphogluconate dehydrogenase – biochemical, recombinant enzyme, NADPH absorbance, primary screen (AID 1159550;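 active means at least 20% inhibition of 6-phosphogluconate dehydrogenase activity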); settings: recombinant 6PGD, NADPH absorbance 341 nm; at 10 µM; stronger effect = higher value
# [4] = EMT-state selective cytotoxicity in co-culture – imaging, PC-3E GFP, TEM4-18 mCherry, primary screen (AID 1345086;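 active means compounds killing one labelled cell type while sparing the other, by normalised counts and ratio limits, not self-fluorescent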;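 on all read-outs here: cells exposed to compound for 72 h before imaging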;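 on red/green cell ratio (normalised): normalised mesenchymal count divided by normalised epithelial count so high means epithelial killing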); settings: PC-3E GFP / TEM4-18 mCherry co-culture, imaging cell counts, at 1 µM; for red/green cell ratio (normalised): actives lie on both sides, counts scaled to control wells, 1 = unselective
# [5] = viability loss with induced miR-34 in A549 – imaging, A549 dox-inducible miR-34, nuclei and caspase counts, primary screen (AID 1347080); settings: A549 miR-34 inducible, Hoechst nuclei count, 48 h
# [6] = blockers of cellular phospholipid synthesis – cell-based, LOPAC library, screen 4, primary screen (AID 1347384; call rule not given here); settings: animal cells, phospholipid biosynthesis inhibition screen; at 10 µM
# [7] = target: Mitogen-activated protein kinase 7 (Homo sapiens) (UniProt Q13164); assay: Gal4-ERK5 driven luciferase induction – cell-based, HTS, primary screen (AID 1508626;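 active means luciferase signal above three times the same-plate solvent-only control wells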;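 further: luciferase driven by Gal4-ERK5 fusion binding five Gal4 sites before minimal TATA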); settings: HeLa Gal4-ERK5 transactivation, 18 h, at 5 µM, stronger effect = higher value
# [8] = galactose survival enhancers in mitochondrial complex I cybrids – cell-based, galactose medium, ATP luminescence, primary screen (AID 1645843;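 active means z-score of at least 1.8 in each of two replicates, scored against plate mean and spread of sample wells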;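 further: positive z means more ATP and so rescue of galactose-driven cybrid death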); settings: complex I mutant cybrid cells, 72 h, stronger effect = higher value
# [9] = blockers of polyQ-driven CASP3 activation – cell-based (AID 1583); settings: polyglutamine-induced caspase-3 activation, cell assay; stronger effect = higher value;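 tested at 10 µM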
# [10] = yeast 75Q aggregation reduction – 75Q-TubU reporter (AID 1593); settings: Yeast 75Q polyglutamine aggregation reporter
# [11] = restoration of touch response, mutant HTT neurons – whole organism, C. elegans mechanosensory neurons, N-terminal huntingtin (AID 1599); settings: C. elegans polyQ-huntingtin mechanosensory neurons, stronger effect = higher value
# [12] = blockers of cytochrome c efflux from mitochondria – biochemical, purified mitochondria (AID 1603); settings: stronger effect = lower value;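 further: mouse liver mitochondria challenged with calcium chloride; signal normalized to the plate average as 100%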
# [13] = polyglutamine aggregate formation blockers (AID 1604); settings: polyglutamine-induced protein aggregation inhibition assay; stronger effect = higher value; tested at 2.5 µM
# [14] = glutamate transport activators, MN-1 cells, MN-1 cell line (AID 1612); settings: MN-1 motor neuron cells, stronger effect = higher value;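 further: tested at 1 µM final; 0% = mean of DMSO vehicle wells on each plate; positive means more glutamate uptake than control and negative means less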
# [15] = 75Q-TubH aggregate inhibition, S. cerevisiae, yeast (AID 1616); settings: S. cerevisiae 75Q-TubH polyglutamine aggregation suppression; stronger effect = higher value
# [16] = P. berghei load reduction in hepatocytes – cell-based, HepG2, luciferase luminescence, HepG2 viability, primary screen (AID 624349; in the data active means parasite load remaining mostly below about 12%, no sharp cut-off; inactive means mostly above about 10%;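 further: 100% = mean of DMSO negative control wells on the same plate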); settings: P. berghei liver stage in HepG2, luciferase luminescence, concentration not given here; parasite load remaining: stronger effect = lower value; viability: measured here: HepG2 viability without parasites
# [17] = MELAS cybrid and Rieske KO viability enhancers – cell-based, MELAS cybrids, Rieske KO mouse fibroblasts, CellTiter-Glo, primary screen (AID 1508586;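 active means mean z-score across replicates of 1.96 or higher in either the MELAS or the Rieske mutant cell line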;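 further: z relative to plate mean and SD of compound and empty wells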); settings: low glucose
# [18] = GFP-Q80 aggregate reduction, neuronal-like cells, cell-based, NGF-treated PC12, GFPQ80 (AID 1614); settings: PC12 NGF-treated GFP-polyQ80 inclusion reduction;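 further: lower means fewer inclusions and 0 means no inclusions at all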
# [19] = target: NAD(+) hydrolase SARM1 (Homo sapiens) (UniProt Q6SZW1); assay: blocking NAD cleavage by SARM1 SAM-TIR – cell lysate, NAD-Glo luminescence (AID 1508614;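 active means compound whose remaining NAD level is above about 45 nM, limit read from the data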); settings: SAM-TIR HEK293T lysate NADase, at 1 µM, stronger effect = higher value
# [20] = measured here: epithelial PC-3E GFP cell survival
# [21] = measured here: mesenchymal TEM4-18 mCherry cell survival
# [22] = stronger effect = lower value, cell number ratio, induced over uninduced
# [23] = measured here: relative caspase fold change +Dox/-Dox
# [24] = measured here: total cells with miR-34 induction, stronger effect = lower value
# [25] = measured here: total cells without miR-34 induction
# [26] = MELAS cybrid survival, CellTiter-Glo 48 h, stronger effect = higher value
# [27] = Rieske KO mouse fibroblast survival, CellTiter-Glo 72 h
# 6-phosphogluconate dehydrogenase, decarboxylating (Homo sapiens), sequence (P52209 whole entry, looked up): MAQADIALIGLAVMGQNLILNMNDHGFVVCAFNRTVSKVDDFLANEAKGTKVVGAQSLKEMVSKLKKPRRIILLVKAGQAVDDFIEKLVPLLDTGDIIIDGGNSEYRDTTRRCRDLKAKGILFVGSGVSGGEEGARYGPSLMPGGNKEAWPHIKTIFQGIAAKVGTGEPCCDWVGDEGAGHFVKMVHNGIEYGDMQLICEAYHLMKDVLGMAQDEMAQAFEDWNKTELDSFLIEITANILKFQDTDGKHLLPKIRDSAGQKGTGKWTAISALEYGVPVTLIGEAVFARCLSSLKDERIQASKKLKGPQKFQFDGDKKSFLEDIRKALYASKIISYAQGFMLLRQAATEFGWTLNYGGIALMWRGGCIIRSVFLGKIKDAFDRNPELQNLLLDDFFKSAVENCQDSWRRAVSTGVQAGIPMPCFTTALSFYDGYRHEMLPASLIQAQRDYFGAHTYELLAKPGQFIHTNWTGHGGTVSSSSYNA
# NAD(+) hydrolase SARM1 (Homo sapiens), sequence (Q6SZW1 whole entry, looked up): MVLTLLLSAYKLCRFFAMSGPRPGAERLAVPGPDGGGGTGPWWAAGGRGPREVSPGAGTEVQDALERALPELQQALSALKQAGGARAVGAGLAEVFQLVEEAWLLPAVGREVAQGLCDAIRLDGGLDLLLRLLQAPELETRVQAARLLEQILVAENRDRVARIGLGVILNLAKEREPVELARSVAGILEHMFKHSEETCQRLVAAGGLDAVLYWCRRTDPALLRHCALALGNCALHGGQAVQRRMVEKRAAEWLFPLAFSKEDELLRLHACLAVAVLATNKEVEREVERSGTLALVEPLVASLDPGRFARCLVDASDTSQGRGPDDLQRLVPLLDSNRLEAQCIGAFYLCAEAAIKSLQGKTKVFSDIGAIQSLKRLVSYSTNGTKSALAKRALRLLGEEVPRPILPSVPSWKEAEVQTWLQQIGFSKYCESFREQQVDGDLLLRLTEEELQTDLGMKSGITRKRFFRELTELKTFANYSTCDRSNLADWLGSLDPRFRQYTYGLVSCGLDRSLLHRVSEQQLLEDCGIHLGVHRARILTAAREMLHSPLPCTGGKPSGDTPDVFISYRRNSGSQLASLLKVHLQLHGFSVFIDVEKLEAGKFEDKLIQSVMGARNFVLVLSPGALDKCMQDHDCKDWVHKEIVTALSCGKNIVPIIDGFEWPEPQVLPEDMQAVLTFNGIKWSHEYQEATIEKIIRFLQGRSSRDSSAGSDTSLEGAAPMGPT
# Mitogen-activated protein kinase 7 (Homo sapiens), sequence (Q13164 whole entry, looked up, the tested form may be a part): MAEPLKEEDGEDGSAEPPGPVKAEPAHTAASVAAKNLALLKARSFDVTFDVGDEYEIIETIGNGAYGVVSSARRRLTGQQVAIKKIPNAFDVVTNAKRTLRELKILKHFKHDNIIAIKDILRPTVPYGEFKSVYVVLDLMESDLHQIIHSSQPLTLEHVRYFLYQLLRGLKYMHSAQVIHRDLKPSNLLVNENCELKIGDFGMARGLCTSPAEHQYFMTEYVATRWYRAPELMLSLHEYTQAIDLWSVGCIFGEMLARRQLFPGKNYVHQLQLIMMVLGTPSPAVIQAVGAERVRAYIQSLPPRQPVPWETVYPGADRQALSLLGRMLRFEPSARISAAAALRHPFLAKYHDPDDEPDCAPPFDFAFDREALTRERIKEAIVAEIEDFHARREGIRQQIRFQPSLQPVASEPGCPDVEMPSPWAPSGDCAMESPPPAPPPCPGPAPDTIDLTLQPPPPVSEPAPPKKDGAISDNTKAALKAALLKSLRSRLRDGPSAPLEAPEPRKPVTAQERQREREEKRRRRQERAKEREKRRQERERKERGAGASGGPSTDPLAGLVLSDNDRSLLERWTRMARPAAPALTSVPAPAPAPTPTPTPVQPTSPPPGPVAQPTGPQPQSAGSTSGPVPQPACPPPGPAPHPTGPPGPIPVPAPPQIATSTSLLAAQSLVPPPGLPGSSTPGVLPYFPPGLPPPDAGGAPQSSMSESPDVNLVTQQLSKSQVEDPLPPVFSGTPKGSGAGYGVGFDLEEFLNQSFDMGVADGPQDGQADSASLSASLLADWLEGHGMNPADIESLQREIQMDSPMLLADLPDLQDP
smiles,measurement,setting,value
O=C(/C=C/c1ccc(O)cc1)c1ccc(O)cc1O,period change,[1],0.18 h (inactive)
same,inhibition,[2],0% (inactive)
same,inhibition,[3],-4.78% (inactive)
same,red/green cell ratio (normalised),[4],1.01 (inactive)
same,normalised cell number,[4]; [20],0.91
same,normalised cell number,[4]; [21],0.91
same,fold change,[5]; [22],1.12 (inactive)
same,fold change,[5]; [23],0.85
same,cell count,[5]; [24],9020
same,cell count,[5]; [25],8080
same,outcome,[6],inactive
same,luciferase signal,[7],80 AU (inactive)
same,z-score,[8],-0.25 (inactive)
CCC(c1ccc(O)cc1)C(CC)c1ccc(O)cc1 (stereo not given),inhibition,[9],87.7%
same,score,[10],-0.18
same,rescue above control,[11],0
same,cytochrome c release ratio,[12],0.95
same,inhibition of aggregation,[13],62%
same,glutamate uptake change,[14],-7.89%
same,aggregation suppression score,[15],-0.0418
same,parasite load remaining,[16],53.4% (inactive) and 65.7% (inactive)
same,viability,[16],91.5% and 76.1%
same,inhibition,[3],-4.21% (inactive)
same,red/green cell ratio (normalised),[4],0.99 (inactive)
same,normalised cell number,[4]; [20],1.08
same,normalised cell number,[4]; [21],1.07
same,fold change,[5]; [22],0.875 (inactive) and 0.921 (inactive)
same,fold change,[5]; [23],1.39 and 0.838
same,cell count,[5]; [24],8210 and 9640
same,cell count,[5]; [25],9390 and 10500
same,z-score,[17]; [26],-0.359 (inactive) and -2.3 (inactive)
same,z-score,[17]; [27],0.432 and -0.759
same,luciferase signal,[7],40 AU (inactive)
CC[C@H]1OC(=O)[C@H](C)[C@@H](O[C@H]2C[C@@](C)(OC)[C@@H](O)[C@H](C)O2)[C@H](C)[C@@H](O[C@@H]2O[C@H](C)C[C@H](N(C)C)[C@H]2O)[C@](C)(O)C[C@@H](C)/C(=N\OCOCCOC)[C@H](C)[C@@H](O)[C@]1(C)O,inhibition,[9],1.74%
same,score,[10],0.81
same,rescue above control,[11],1.9
same,cytochrome c release ratio,[12],0.93
same,inhibition of aggregation,[13],60.6%
same,glutamate uptake change,[14],2.1%
same,inclusion score,[18],2
same,aggregation suppression score,[15],0.306
same,parasite load remaining,[16],160% (inactive) and 51.6% (inactive)
same,viability,[16],87.6% and 99.8%
same,inhibition,[3],16.8% (inactive)
same,red/green cell ratio (normalised),[4],1 (inactive)
same,normalised cell number,[4]; [20],1.13
same,normalised cell number,[4]; [21],1.13
same,fold change,[5]; [22],0.869 (inactive)
same,fold change,[5]; [23],4.54
same,cell count,[5]; [24],10400
same,cell count,[5]; [25],12000
same,z-score,[17]; [26],-0.323 (inactive)
same,z-score,[17]; [27],-0.397
same,remaining NAD,[19],10 nM (inactive)
same,luciferase signal,[7],84 AU (inactive)
O=c1c(O)c(-c2ccc(O)c(O)c2)oc2cc(O)ccc12,inhibition,[3],-3.55% (inactive)
same,red/green cell ratio (normalised),[4],1.02 (inactive)
same,normalised cell number,[4]; [20],1.04
same,normalised cell number,[4]; [21],1.06
same,fold change,[5]; [22],0.705 (inactive) and 0.857 (inactive)
same,fold change,[5]; [23],0.235 and 0.741
same,cell count,[5]; [24],4440 and 7100
same,cell count,[5]; [25],6300 and 8290
same,z-score,[17]; [26],-0.19 (inactive) and -0.5 (inactive)
same,z-score,[17]; [27],-0.897 and -0.252
same,luciferase signal,[7],56 AU (inactive)
same,z-score,[8],0.17 (inactive)
O=c1cc(-c2ccccc2)oc2cc(O)cc(O)c12,inhibition,[9],16.7%
same,score,[10],-0.45
same,rescue above control,[11],1.21
same,cytochrome c release ratio,[12],0.64
same,inhibition of aggregation,[13],83.3%
same,glutamate uptake change,[14],-33.9%
same,aggregation suppression score,[15],0.573
same,parasite load remaining,[16],112% (inactive) and 75% (inactive)
same,viability,[16],98.1% and 69.3%
same,inhibition,[3],13.6% (inactive)
same,red/green cell ratio (normalised),[4],0.89 (inactive)
same,normalised cell number,[4]; [20],1.21
same,normalised cell number,[4]; [21],1.08
same,fold change,[5]; [22],0.807 (inactive) and 0.948 (inactive)
same,fold change,[5]; [23],1.38 and 0.939
same,cell count,[5]; [24],5370 and 8220
same,cell count,[5]; [25],6660 and 8680
same,z-score,[17]; [26],-0.289 (inactive)
same,z-score,[17]; [27],0.583
same,luciferase signal,[7],136 AU (inactive)
O=C(/C=C/C=C/c1ccc2c(c1)OCO2)N1CCCCC1,inhibition,[9],-11.5%
same,score,[10],0.85
same,rescue above control,[11],3.18
same,cytochrome c release ratio,[12],0.68
same,inhibition of aggregation,[13],51%
same,glutamate uptake change,[14],10.6%
same,inclusion score,[18],2
same,aggregation suppression score,[15],0.367
same,inhibition,[3],0.86% (inactive)
same,red/green cell ratio (normalised),[4],0.95 (inactive)
same,normalised cell number,[4]; [20],1.26
same,normalised cell number,[4]; [21],1.2
same,fold change,[5]; [22],0.898 (inactive) and 0.941 (inactive)
same,fold change,[5]; [23],1.07 and 2.41
same,cell count,[5]; [24],7720 and 10400
same,cell count,[5]; [25],8590 and 11100
same,remaining NAD,[19],10 nM (inactive)
same,luciferase signal,[7],80 AU (inactive)
Nc1ccc(S(=O)(=O)Nc2ncccn2)cc1,inhibition,[9],-24.3%
same,score,[10],0.99
same,rescue above control,[11],-2.17
same,cytochrome c release ratio,[12],1.47
same,inhibition of aggregation,[13],53.9%
same,glutamate uptake change,[14],-2.67%
same,inclusion score,[18],2
same,aggregation suppression score,[15],0.995
same,inhibition,[3],5.23% (inactive)
same,red/green cell ratio (normalised),[4],1.41 (inactive)
same,normalised cell number,[4]; [20],0.84
same,normalised cell number,[4]; [21],1.19
same,z-score,[17]; [26],-0.222 (inactive) and 0.26 (inactive) and -0.566 (inactive)
same,z-score,[17]; [27],0.689 and 0.071 and -1.27
same,remaining NAD,[19],10 nM (inactive)
same,luciferase signal,[7],40 AU (inactive)
same,z-score,[8],-0.065 (inactive)
c1coc(CNc2ncnc3nc[nH]c23)c1,inhibition,[9],6.38%
same,score,[10],1.14
same,rescue above control,[11],19.9
same,cytochrome c release ratio,[12],1.1
same,inhibition of aggregation,[13],68.2%
same,glutamate uptake change,[14],-3.65%
same,inclusion score,[18],2
same,aggregation suppression score,[15],0.807
same,parasite load remaining,[16],122% (inactive) and 193% (inactive)
same,viability,[16],98% and 74%
same,inhibition,[3],6.86% (inactive)
same,red/green cell ratio (normalised),[4],1.01 (inactive)
same,normalised cell number,[4]; [20],1.05
same,normalised cell number,[4]; [21],1.07
same,fold change,[5]; [22],1.04 (inactive) and 1.1 (inactive)
same,fold change,[5]; [23],0.935 and 0.585
same,cell count,[5]; [24],8620 and 8070
same,cell count,[5]; [25],8250 and 7310
same,z-score,[17]; [26],-0.185 (inactive) and -0.0285 (inactive)
same,z-score,[17]; [27],-0.0997 and -0.188
same,luciferase signal,[7],84 AU (inactive)
COc1cc(/C=C/C(=O)O)ccc1O,parasite load remaining,[16],186% (inactive)
same,viability,[16],69.3%
same,inhibition,[3],3.09% (inactive)
same,red/green cell ratio (normalised),[4],1.05 (inactive)
same,normalised cell number,[4]; [20],1
same,normalised cell number,[4]; [21],1.05
same,luciferase signal,[7],48 AU (inactive)
NC(N)=NC(N)=Nc1ccccc1,inhibition,[9],53.4% and -16.9%
same,score,[10],1.25 and 0.9
same,rescue above control,[11],-3.01 and 7.54
same,cytochrome c release ratio,[12],0.86 and 1.03
same,inhibition of aggregation,[13],72.2% and 69.7%
same,glutamate uptake change,[14],-1.79% and -11.1%
same,inclusion score,[18],2
same,aggregation suppression score,[15],1.39 and 0.87
same,period change,[1],0.065 h (inactive)
same,inhibition,[2],-3% (inactive)
same,inhibition,[3],-4.29% (inactive)
same,red/green cell ratio (normalised),[4],0.97 (inactive)
same,normalised cell number,[4]; [20],1.24
same,normalised cell number,[4]; [21],1.2
same,fold change,[5]; [22],1 (inactive) and 0.938 (inactive)
same,fold change,[5]; [23],1.38 and 0.627
same,cell count,[5]; [24],9810 and 9310
same,cell count,[5]; [25],9810 and 9920
same,outcome,[6],inactive
same,z-score,[8],0.085 (inactive) and -0.065 (inactive)
